Molecules are shown by their SMILES. Hit rate of the full screen: of about 2,400 compounds, about 2,200 (92%) were called active.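 The calls were made as follows: active = mean inhibition over triplicate runs exceeds the cutoff derived for the earlier primary screen (cut at about 25% in these data); inactive = the rest.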 The set was probably picked from earlier hits. This is one part of the list.

The target of the experiment is Platelet-activating factor acetylhydrolase IB subunit alpha2 (Homo sapiens) (UniProt P68402). Description: PAFAH1B2 inhibitors, confirmation, biochemical, fluorescence polarization, FP-rhodamine probe, triplicate (AID 493034).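 Also: 0% = enzyme with DMSO and 100% = wells lacking PAFAH1B2 protein; inhibitors lower polarization by leaving the probe unbound.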 The settings on record: recombinant PAFAH1B2, FP-rhodamine probe fluorescence polarization; at 3.39 µM; active compounds read high.
Chain of Platelet-activating factor acetylhydrolase IB subunit alpha2 (Homo sapiens) (P68402 whole entry, looked up): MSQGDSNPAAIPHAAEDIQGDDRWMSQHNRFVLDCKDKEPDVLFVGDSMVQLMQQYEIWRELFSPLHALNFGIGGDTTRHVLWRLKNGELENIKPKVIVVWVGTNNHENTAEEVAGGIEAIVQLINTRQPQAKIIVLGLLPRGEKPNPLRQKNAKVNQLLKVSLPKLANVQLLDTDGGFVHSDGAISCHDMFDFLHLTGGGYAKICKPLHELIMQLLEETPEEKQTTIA
For the compound `O=C(O)CCCN1C(=O)C2C3CC(C2C1=O)C1C(c2ccccc2)c2sc(=O)[nH]c2SC31` (configuration not stated), the inhibition was 74% (active).
As for `Cc1cc(C(C)(C)C)cc(S(=O)(=O)Nc2cccc(C(=O)O)c2)c1C`, the figure is 23.3% (inactive); as for `O=S(=O)(Nc1ccc2cn[nH]c2c1)c1ccc(Cl)cc1`, 18.1% (inactive).
The same measure for `Nc1nc(-c2ccc(Br)cc2)cs1`: 92.3% (active); for `O=C1N(c2ccccc2)C(c2ccccc2)C12CCCCC2` (configuration not stated): 24% (inactive); for `CC1CCN(S(=O)(=O)c2ccc(N=NC3=C(O)CC(C)(C)CC3=O)cc2)CC1`: 49.4% (active).
The same measure for `CC1(COS(N)(=O)=O)CCCCC1`: 16.8% (inactive).
As to `CCc1ccc([C@@H]2CC=C(C(=O)O)[C@H](c3ccc(C(C)(C)C)cc3)N2S(=O)(=O)c2ccc(C)cc2)cc1`, the inhibition was 97.5% (active).
As for `Cn1c(COc2ccc(Cl)cc2)nnc1SCc1ncc(-c2ccccc2)o1`, the figure is 22.4% (inactive).
With `O=c1[nH]c(NCCO)nc2c1C1(CCCC1)Cc1ccccc1-2`, the inhibition is 22.6% (inactive).
As for `Nc1ccc(CSc2ccc(Cl)cc2)cc1`, the figure is 21.7% (inactive).
As for `O=C(O)CCc1ccc(S(=O)(=O)Nc2cc(C(F)(F)F)ccc2N2CCCC2)cc1`, the figure is 13.5% (inactive); as for `Cc1ccc(C(c2nnnn2Cc2ccccc2)N2CCN(Cc3ccccc3)CC2)cc1` (configuration not stated), 16.6% (inactive).
Turning to `Cn1cnc2cc(NCc3ccc(Cl)cc3)ccc21`, the inhibition is 35.2% (active).
The same measure for `N#C/C(=C\c1cc2c(cc1Br)OCO2)c1ccc(C(=O)O)cc1`: 23.6% (inactive).
The same measure for `O=C(CCNS(=O)(=O)c1ccccc1)NCCCSc1ccccc1`: 22.4% (inactive); for `CC1=CC(=NNS(=O)(=O)c2ccc([N+](=O)[O-])cc2)CC(C)(C)C1`: 23.5% (inactive).
The same measure for `CCC1=NN2C(=N)/C(=C\c3cccn3-c3ccc(Cl)cc3)C(=O)N=C2S1`: 36.4% (active).
Consider `CN(C)c1ccsc1C(=O)NNS(=O)(=O)c1ccc(Cl)cc1`, for which the inhibition was 17.9% (inactive).
As for `O=C(O)CCc1ccc(-c2ccc(Br)cc2)n1-c1ccc(O)cc1`, the inhibition is 31.6% (active).
The same measure for `O=c1[nH]c2ccc(S(=O)(=O)Nc3ccc(Cl)cc3)cc2o1`: 41.7% (active); for `COc1ccc(NC(=O)N(C)C[C@H]2Oc3c(NC(=O)Nc4ccc(C(F)(F)F)cc4)cccc3C(=O)N([C@H](C)CO)C[C@@H]2C)cc1`: 28.7% (active).

What is called inhibition is the percentage by which the read-out fell short of the control.

The record behind these values is PubChem BioAssay AID493034 (The Scripps Research Institute Molecular Screening Center, 2011).
